# Assay results as given in article PMC11574364.
# Assays:
# Experiment in all cases: protein domain microarray probed with biotinylated miRNA; Domain array: 20 mM Tris-HCl pH 7.4, 200 mM KCl, 0.2 mM EDTA, 0.05% NP40, 2 ug/ul heparin, overnight 4 C. ORF array: PBS pH 7.0 with RNase inhibitor, 100 ng RNA; high values mean tight binding
# Settings in all cases: ssRNA
# KHSRP(1-4) = target: T1, KHSRP(1-4) (Homo sapiens, UniProt Q92945)
# T1 sequence: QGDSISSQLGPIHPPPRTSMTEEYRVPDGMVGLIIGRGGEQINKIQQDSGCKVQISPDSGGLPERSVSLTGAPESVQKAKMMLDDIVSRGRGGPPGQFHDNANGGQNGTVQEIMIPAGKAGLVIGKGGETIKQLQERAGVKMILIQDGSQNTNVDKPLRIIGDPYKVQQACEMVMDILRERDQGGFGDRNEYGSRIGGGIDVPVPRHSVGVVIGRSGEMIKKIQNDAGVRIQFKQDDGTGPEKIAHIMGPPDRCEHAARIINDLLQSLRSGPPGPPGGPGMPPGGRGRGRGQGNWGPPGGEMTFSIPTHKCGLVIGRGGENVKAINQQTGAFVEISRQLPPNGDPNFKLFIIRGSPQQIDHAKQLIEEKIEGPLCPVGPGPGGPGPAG
# RALY = RALY (Homo sapiens, UniProt Q9UKM9)
# Sequence of RALY (Q9UKM9 1-115): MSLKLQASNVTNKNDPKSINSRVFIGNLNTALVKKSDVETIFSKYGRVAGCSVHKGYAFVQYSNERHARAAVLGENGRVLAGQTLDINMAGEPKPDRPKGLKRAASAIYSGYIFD
# RBM19(1) = target: T2, RBM19(1) (Homo sapiens, UniProt Q9Y4C8)
# T2 sequence: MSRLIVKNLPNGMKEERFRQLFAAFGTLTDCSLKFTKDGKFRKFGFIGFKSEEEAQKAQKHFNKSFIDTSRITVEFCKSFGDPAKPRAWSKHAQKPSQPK
# FXR1(1-2) = FXR1(1-2) (Homo sapiens, UniProt P51114)
# Sequence of FXR1(1-2) (P51114 201-372): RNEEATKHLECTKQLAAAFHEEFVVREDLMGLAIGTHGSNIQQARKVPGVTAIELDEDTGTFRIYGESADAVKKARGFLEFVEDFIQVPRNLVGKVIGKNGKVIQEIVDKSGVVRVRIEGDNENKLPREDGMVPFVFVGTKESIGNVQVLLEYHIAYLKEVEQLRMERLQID
# SFRS12 = target: T3, SFRS12 (Homo sapiens, UniProt Q8WXA9)
# T3 sequence: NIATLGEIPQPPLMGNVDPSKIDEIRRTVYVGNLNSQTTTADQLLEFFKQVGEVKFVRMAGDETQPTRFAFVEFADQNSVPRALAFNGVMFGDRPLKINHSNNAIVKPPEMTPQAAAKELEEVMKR
# U1SNRNPBP = target: T4, U1SNRNPBP (Homo sapiens, UniProt Q16560)
# T4 sequence: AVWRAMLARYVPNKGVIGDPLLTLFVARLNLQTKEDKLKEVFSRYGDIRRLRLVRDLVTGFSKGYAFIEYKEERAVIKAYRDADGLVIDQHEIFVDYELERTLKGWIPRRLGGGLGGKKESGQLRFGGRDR
# RBM47 = target: T5, RBM47 (Homo sapiens, UniProt A0AV96)
# T5 sequence: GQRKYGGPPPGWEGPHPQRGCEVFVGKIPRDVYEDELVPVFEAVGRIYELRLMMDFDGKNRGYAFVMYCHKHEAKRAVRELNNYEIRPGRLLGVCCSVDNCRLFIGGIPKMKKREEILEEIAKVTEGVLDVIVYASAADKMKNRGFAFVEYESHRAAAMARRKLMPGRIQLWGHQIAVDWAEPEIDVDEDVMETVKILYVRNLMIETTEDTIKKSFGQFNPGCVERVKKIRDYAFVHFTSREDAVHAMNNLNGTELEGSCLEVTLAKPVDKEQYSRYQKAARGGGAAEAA
# RBMS2 = target: T6, RBMS2 (Homo sapiens, UniProt Q15434)
# T6 sequence: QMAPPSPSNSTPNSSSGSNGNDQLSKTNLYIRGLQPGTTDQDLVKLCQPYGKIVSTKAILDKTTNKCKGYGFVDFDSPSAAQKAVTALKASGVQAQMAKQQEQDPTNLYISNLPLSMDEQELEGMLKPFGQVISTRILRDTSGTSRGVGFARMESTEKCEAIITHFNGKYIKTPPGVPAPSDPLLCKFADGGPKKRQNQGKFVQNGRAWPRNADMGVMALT
# STAU1(1) = STAU1(1) (Homo sapiens, UniProt O95793)
# Sequence of STAU1(1) (O95793 52-182): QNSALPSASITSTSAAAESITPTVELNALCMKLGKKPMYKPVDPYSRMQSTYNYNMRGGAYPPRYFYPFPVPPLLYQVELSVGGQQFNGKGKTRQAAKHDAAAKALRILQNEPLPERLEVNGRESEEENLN
# STRBP(1) = target: T7, STRBP(1) (Homo sapiens, UniProt Q96SI9)
# T7 sequence: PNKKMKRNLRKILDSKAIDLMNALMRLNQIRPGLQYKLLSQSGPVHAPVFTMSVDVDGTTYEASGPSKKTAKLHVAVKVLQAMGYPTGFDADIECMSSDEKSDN
# RBM25 = RBM25 (Homo sapiens, UniProt P49756)
# Sequence of RBM25 (P49756 67-185): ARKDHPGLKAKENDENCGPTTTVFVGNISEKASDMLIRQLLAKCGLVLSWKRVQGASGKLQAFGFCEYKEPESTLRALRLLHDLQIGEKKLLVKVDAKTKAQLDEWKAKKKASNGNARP
# RBM21 = target: T8, RBM21 (Homo sapiens, UniProt Q9H6E5)
# T8 sequence: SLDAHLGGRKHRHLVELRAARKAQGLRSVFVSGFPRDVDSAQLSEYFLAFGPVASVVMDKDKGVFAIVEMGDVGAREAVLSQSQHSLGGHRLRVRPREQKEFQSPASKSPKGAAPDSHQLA
# SART3 = target: T9, SART3 (Homo sapiens, UniProt Q15020)
# T9 sequence: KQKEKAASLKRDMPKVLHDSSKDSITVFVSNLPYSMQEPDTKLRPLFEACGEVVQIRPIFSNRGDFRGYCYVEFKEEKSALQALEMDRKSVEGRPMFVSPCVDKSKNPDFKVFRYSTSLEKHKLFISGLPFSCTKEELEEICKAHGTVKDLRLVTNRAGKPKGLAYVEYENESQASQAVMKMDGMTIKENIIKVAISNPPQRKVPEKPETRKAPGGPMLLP
# STAU2(4) = target: T10, STAU2(4) (Homo sapiens, UniProt Q9NUL3)
# T10 sequence: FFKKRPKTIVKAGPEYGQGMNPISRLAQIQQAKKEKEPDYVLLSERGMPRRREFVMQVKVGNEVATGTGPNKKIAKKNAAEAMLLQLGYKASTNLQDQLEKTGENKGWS
# RBM11 = target: T11, RBM11 (Homo sapiens, UniProt P57052)
# T11 sequence: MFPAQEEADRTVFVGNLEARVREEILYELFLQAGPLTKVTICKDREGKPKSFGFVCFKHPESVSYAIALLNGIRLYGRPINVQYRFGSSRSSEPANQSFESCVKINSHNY
# REXON = target: T12, REXON (Homo sapiens, UniProt Q96IC2)
# T12 sequence: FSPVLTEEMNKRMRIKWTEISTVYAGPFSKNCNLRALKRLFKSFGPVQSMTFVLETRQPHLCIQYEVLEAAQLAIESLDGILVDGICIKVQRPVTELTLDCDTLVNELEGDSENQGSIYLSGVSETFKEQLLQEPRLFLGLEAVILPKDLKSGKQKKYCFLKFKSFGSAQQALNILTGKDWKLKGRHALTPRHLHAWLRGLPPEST
# IGF2BP2(1-2) = IGF2BP2(1-2) (Homo sapiens, UniProt Q9Y6M1)
# Sequence of IGF2BP2(1-2) (Q9Y6M1 176-362): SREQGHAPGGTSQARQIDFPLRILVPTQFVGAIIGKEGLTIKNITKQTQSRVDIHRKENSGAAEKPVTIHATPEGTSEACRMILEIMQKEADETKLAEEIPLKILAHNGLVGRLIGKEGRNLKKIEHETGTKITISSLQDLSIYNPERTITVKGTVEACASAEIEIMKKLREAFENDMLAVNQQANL
# RBPMS = RBPMS (Homo sapiens, UniProt Q93062)
# Sequence of RBPMS (Q93062 1-125): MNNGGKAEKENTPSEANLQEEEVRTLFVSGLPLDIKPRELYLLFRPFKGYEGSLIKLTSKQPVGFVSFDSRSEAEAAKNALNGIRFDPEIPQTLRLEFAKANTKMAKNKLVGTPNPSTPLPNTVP
# TRA2B = target: T13, TRA2B (Homo sapiens, UniProt P62995)
# T13 sequence: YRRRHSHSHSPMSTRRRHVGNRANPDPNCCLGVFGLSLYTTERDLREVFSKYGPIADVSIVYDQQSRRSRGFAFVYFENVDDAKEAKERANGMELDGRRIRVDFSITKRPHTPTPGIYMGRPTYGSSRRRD
# RAVER1 = target: T14, RAVER1 (Homo sapiens, UniProt Q8IY67)
# T14 sequence: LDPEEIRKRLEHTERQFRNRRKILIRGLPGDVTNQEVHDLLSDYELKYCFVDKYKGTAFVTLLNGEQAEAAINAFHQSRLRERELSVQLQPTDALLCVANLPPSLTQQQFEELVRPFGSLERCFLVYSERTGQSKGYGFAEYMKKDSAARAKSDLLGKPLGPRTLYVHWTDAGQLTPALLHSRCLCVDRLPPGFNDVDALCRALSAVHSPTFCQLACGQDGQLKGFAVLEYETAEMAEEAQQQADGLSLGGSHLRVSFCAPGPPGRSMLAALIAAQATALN
Sequence,binding signal (KHSRP(1-4)) [fluorescence intensity],binding signal (RALY) [fluorescence intensity],binding signal (RBM19(1)) [fluorescence intensity],binding signal (FXR1(1-2)) [fluorescence intensity],binding signal (SFRS12) [fluorescence intensity],binding signal (U1SNRNPBP) [fluorescence intensity],binding signal (RBM47) [fluorescence intensity],binding signal (RBMS2) [fluorescence intensity],binding signal (STAU1(1)) [fluorescence intensity],binding signal (STRBP(1)) [fluorescence intensity],binding signal (RBM25) [fluorescence intensity],binding signal (RBM21) [fluorescence intensity],binding signal (SART3) [fluorescence intensity],binding signal (STAU2(4)) [fluorescence intensity],binding signal (RBM11) [fluorescence intensity],binding signal (REXON) [fluorescence intensity],binding signal (IGF2BP2(1-2)) [fluorescence intensity],binding signal (RBPMS) [fluorescence intensity],binding signal (TRA2B) [fluorescence intensity],binding signal (RAVER1) [fluorescence intensity]
UAGCUUAUCAGACUGAUGUUGA,192 ± 3.5,591 ± 33.9,37.3 ± 6.15,31.1 ± 0.919,30.2 ± 10.4,,,,,,,,,,,,,,,
AGAGGUAGUAGGUUGCAUAGUU,951 ± 76.8,1628 ± 11.4,400 ± 17.2,46.8 ± 0.523,364 ± 21,63.6 ± 1.29,29.82 ± 0.276,79.9 ± 6.82,25.68 ± 0.0778,34.2 ± 1.84,39.5 ± 3.96,34.33 ± 0.0778,36.8 ± 2.71,100.36 ± 0.0283,28 ± 4.14,106 ± 7.17,23 ± 1.49,754 ± 55.2,1220 ± 41.8,
UGAGGUAGUAGGUUGUGUGGUU,992.47 ± 0.686,1730 ± 54.9,592 ± 96.6,436 ± 32.2,314 ± 21.7,130 ± 6.12,53 ± 7.04,95.1 ± 1.34,69.7 ± 6.19,125 ± 14.3,98.3 ± 20.9,63.5 ± 6.73,113 ± 30.2,275.8 ± 2.53,26.6 ± 2.58,198.5 ± 0.0919,31.4 ± 2.92,168 ± 4.32,748 ± 54,22.3 ± 5.17
CAGUGCAAUGAUGAAAGGGCAU,675 ± 8.46,332 ± 5.22,249 ± 33.6,111.8 ± 0.544,243 ± 4.09,46.4 ± 1.24,26.2 ± 2.96,39 ± 3.47,,37.99 ± 0.283,36 ± 0.488,38.1 ± 3.22,29.6 ± 6.57,92.53 ± 0.0283,25.7 ± 8.53,88.4 ± 1.34,24.1 ± 3.02,844 ± 72.7,656 ± 15.9,
UGAGGUAGUAGGUUGUAUGGUU,786 ± 28.3,1750 ± 31.6,519 ± 35.8,95 ± 11.4,264 ± 26.8,99.4 ± 1.25,41.2 ± 0.636,91.7 ± 4.18,44.5 ± 1.05,62.8 ± 0.686,63.1 ± 0.806,53.6 ± 2.81,51.5 ± 2.31,168 ± 2.52,36.7 ± 5.74,102 ± 6.23,26.07 ± 0.24,145 ± 43.8,1050 ± 32.8,26.62 ± 0.0495
UGAGGUAGUAGGUUGUAUAGUU,419 ± 11.8,789 ± 24.3,132 ± 21,34.3 ± 0.7,44.9 ± 2.62,,,24.7 ± 2.59,,,,,,31.34 ± 0.269,,30.1 ± 0.375,,63.4 ± 5.39,97.2 ± 22.2,21.1 ± 4.28
